Assay results reported in ChEMBL document CHEMBL4513216, “Probing the Open Global Health Chemical Diversity Library for Multistage-Active Starting Points for Next-Generation Antimalarials” (ACS Infect Dis, 2020).
Screen size: about 69,000 compounds; about 8,600 (12%) showed an effect of 50% or more. The entries come from a sample that favours strong results as a whole.

tested on: Plasmodium berghei; assay: Screen against P. berghei liver stage (PbLuc), transformed with Luciferase, at 10uM; type: functional, HepG2; details: tested at 10 uM

Row | SMILES | INHIBITION [%]
1 | CCCc1cc(=O)[nH]c(-c2ccccc2CN(C)CCn2cccn2)n1 | 16.1
2 | CC(C)c1cc(NCC(O)CO)n2nccc2n1 (stereo not given) | 36.8
3 | CCOCCC(=O)Nc1cccc(Cl)c1COC | 33.7
4 | Cc1nc2[nH]cnc(Nc3ccn(C)n3)c-2n1 | 25.9
5 | CCC[C@H]1CN(Cc2ccc(N(C)C)nc2)C[C@@H]1NC(=O)CCOC | 62.2
6 | COc1cccc(CNC(C)c2ccc(-n3ccnc3)cc2)c1OC (stereo not given) | 35
7 | Fc1cnc(N2CCCC3(CN(Cc4cccs4)CCO3)C2)nc1 (stereo not given) | 32.5
8 | CCN1CC(COC(=O)c2cc(Br)ccc2F)CC1=O (stereo not given) | 8.4
9 | CCc1c(C)nc2n(c1=O)CC(C(=O)NCc1cccs1)CS2 (stereo not given) | 35.8
10 | COc1c(CNC2CCCOc3ccc(F)cc32)c(C(C)C)nn1C (stereo not given) | 0.914
11 | Cc1ncoc1C(=O)N1CCOC(Cc2ccccc2)C1 (stereo not given) | 55
12 | Cn1ccnc(Sc2ccccc2)c1=O | -4.13
13 | CN(C)C1(CNC(=O)c2c(O)cc(Cl)cc2Cl)CCOCC1 | 54.8
14 | O=C(NC1CC1)N1CCc2ccc(=O)n(CCN3CCCC3)c2CC1 | 61.5
15 | O=S(=O)(c1ccc(F)cc1)N1CC[C@H]2[C@H]1CCN2c1ncccn1 | 2.4
16 | O=c1[nH][nH]cc1-c1ccnc(NCCc2cccc(O)c2)n1 | 63.4
17 | COc1ccc(C)cc1CN(C)CC(N)=O | -33.4
18 | Cc1cccc(C(=O)N2CCO[C@H]3[C@H](OCCN(C)C)CC[C@@H]32)n1 | 54
19 | CN(C)C(=O)c1ccc(-c2cscn2)cc1 | 14.6
20 | O=c1[nH]c2cn(-c3ccc(Br)cc3)c(=O)n2[nH]1 | 31.6
21 | O=C(NS(=O)(=O)c1ccccc1)c1ccccc1F | 14.8
22 | O=C(CC1COCCN1)N1CCC2(CCc3ccccc32)CC1 (stereo not given) | -60.2
23 | CC(C)(C)c1nc(NS(=O)(=O)c2ccccc2F)no1 | 82.2

Row | SMILES | INHIBITION [%]
24 | C=C(C)CN1CCCC1c1nc(Cc2ccc(F)cc2)no1 (stereo not given) | 61.1
25 | CC(C)=CCN1CC2(CCN(C(=O)CCn3ccnc3C)CC2)CC1=O | 27.7
26 | Cc1ccc(OCCN(C)C(C)c2cccc(S(N)(=O)=O)c2)cc1 (stereo not given) | -31.8
27 | NC(=O)c1csc(C(=O)N2CCCC(n3cccn3)C2)c1 (stereo not given) | 23.4
28 | c1cnc(-c2nc(CN3CCCC3Cn3cncn3)cs2)nc1 (stereo not given) | 27.6
29 | NC1(CN2CCOCC2)CCCCC1 | 8.12
30 | COCCNC(=O)[C@@H]1CN(c2cc(OC)ncn2)C[C@H]2OCC[C@H]21 | 24.9
31 | CCn1ncc2[nH]c(-c3ccc(OC)c(COC)c3)nc21 | -45.8
32 | CC(=O)N1CCCC1c1cc(N2CCN(C3CCCC3)CC2)cc(C)n1 (stereo not given) | 34.5
33 | Cc1occc1C(=O)Nc1ccnc(OC2CCOC2)c1 (stereo not given) | 7.84
34 | CCOC1CCCN(C(=O)CCOc2ccc(C)cc2OC)C1 (stereo not given) | 8.59
35 | Cc1cnn(CC2CN(CC(=O)Nc3cccnc3)CCO2)c1 (stereo not given) | 67.5
36 | Cc1ccc(CN2CCC(Cc3nnc(CO)n3C)CC2)cc1C | 4.48
37 | O=C(NC1CCC(N2C(=O)CCC2=O)CC1)c1c[nH]c2ccccc12 (stereo not given) | 76.7
38 | CC(C)NC(=O)C[C@@H]1CCNC[C@@H]1Cc1cc(-c2ccccn2)on1 | -14.2
39 | CC(C)N(C)Cc1cn2c(n1)CN(C(=O)Cc1ccsc1)CC2 | -9.86
40 | Cc1ccc(N2CCCC(NCc3ccsc3)C2)nn1 (stereo not given) | 5.44
41 | Cc1ccc(C(=O)NC2CCN(Cc3noc(C(C)C)n3)CC2)s1 | 7.44
42 | COc1ccccc1NC(=O)Cc1c(C)nc2c(c1C)c(=O)[nH]n2C | -16.5
43 | CCN(Cc1ccccn1)Cc1cc(Cl)ccc1OC | 39.1
44 | CCC(C(=O)NCc1csc(N2CCOCC2)n1)n1cccn1 (stereo not given) | 57.5
45 | O=C1CC2(CCN(Cc3ccc(-c4ccccc4)s3)C2)C(=O)N1 (stereo not given) | 21.2
46 | N#Cc1cccn(CCOc2ccc(Cl)cc2)c1=O | 77.2

Row | SMILES | INHIBITION [%]
47 | CCN(CC)C(=O)Cn1ccc2cc(NC(=O)C3CC3)ccc21 | 52.7
48 | Cc1cc(NCc2cc(C)oc2C(F)(F)F)n2nc(C)cc2n1 | 79.2
49 | COCC1CN(c2ccncn2)Cc2cnn(CC3CCCC3)c21 (stereo not given) | 19.5
50 | c1coc(CN2CCc3ncnc(C4CCOC4)c3CC2)c1 (stereo not given) | 79.6
51 | CN(CC1CC1)S(=O)(=O)c1ccc(C(F)(F)F)cc1C#N | 47.2
52 | COc1ccc(C2=CCN(C(=O)C3CCCN(C(C)=O)C3)CC2)cc1 (stereo not given) | 1.78
53 | COCC(O)CN1CCC(=O)N(CC2CC2)Cc2ccccc21 (stereo not given) | 21.5
54 | Cc1nc(N)c2ccc(C3CCCN3)nc2n1 (stereo not given) | 26.55
55 | Cn1cnc(S(=O)(=O)N2C[C@H](OCC3CC3)[C@H]3OCCC[C@H]32)c1 | 40.8
56 | CCN(CC)CCn1ccnc1-c1cccc(O)c1 | -18.8
57 | Cn1c(CN2CCOC(Cn3cncn3)C2)nc2ccccc21 (stereo not given) | -4.93
58 | O=C(CCc1ccsc1)Nc1cnccc1O | -3.43
59 | CCN(CC)CC1CN(CCc2ccccc2)Cc2nccn2C1 (stereo not given) | 0.139
60 | O=C(C1CCCC1)N1CCC(c2ccnc(Nc3cnccn3)n2)C1 (stereo not given) | 22
61 | COC(=O)Cn1c(=O)[nH]c2cn(-c3ccc(Br)cc3)c(=O)n21 | -38.6
62 | c1coc(CN2CCCn3c(CN4CCOCC4)nnc3C2)c1 | -4.26
63 | CO[C@H]1CCN(C(=O)c2ccsc2)[C@@H]2CN(CC3CC3)C[C@H]12 | 0.112
64 | CCc1cnc(NCCS(=O)(=O)N(C)C)nc1 | 61.3
65 | O=C(c1ccncc1)N1CCC2(CCCN(c3ncc(F)cn3)C2)C1 (stereo not given) | 40.3
66 | CCNCCOc1ccc(-c2cc(N)nc3[nH]ccc23)cc1 | 59.5
67 | Cn1cnc(S(=O)(=O)NCC(C)(O)c2ccc3c(c2)OCO3)c1 (stereo not given) | 52.5
68 | OC1(CN2CCC(Oc3cccc(C(F)(F)F)c3)CC2)CNCCOC1 (stereo not given) | 37.1
69 | CC(C)CN1C(=O)C2(CCN(CC3CCOCC3)C2)c2ccccc21 (stereo not given) | 71.9

Row | SMILES | INHIBITION [%]
70 | O=C(c1ccccn1)N1C[C@H]2CC[C@@H](C1)N(C(=O)CCC(F)(F)F)C2 | 6.33
71 | COc1ccc(F)c(CN2CCCC(O)(CNCc3ccon3)C2=O)c1 (stereo not given) | 52
72 | COc1ccc(NC2CCc3c2[nH]c(=O)n(C2CCCCC2)c3=O)cc1 (stereo not given) | 78.4
73 | CCn1ccnc1CN(C)c1cc(C2CCCNC2)nc(C)n1 (stereo not given) | 4.41
74 | CN1CCC(c2cccc(Cc3ccc(F)cc3)n2)CC1 | 35.8
75 | CC(C)CN(C)S(=O)(=O)c1ccc(Cl)cc1C#N | -10.4
76 | Cc1cc(N2CCCN(C(=O)Cc3cc(F)cc(F)c3)CC2)ccn1 | 28.7
77 | O=C(c1cccc(Cl)c1)N1CCCC2(CCCNC2)C1 (stereo not given) | 0.164
78 | Cc1n[nH]c(C2CN(C(=O)c3cc(Cl)c[nH]3)CCO2)n1 (stereo not given) | 31.6
79 | CC(C)(O)CCc1cccc(C(=O)N2CCC[C@H]2C(N)=O)c1 | 40.2
80 | O=C(Nc1ccccc1C(=O)NCCN1CCOCC1)c1ccco1 | 38.7
81 | CCc1csc(C2CCCN(C(=O)c3cc(C4CC4)[nH]n3)C2)n1 (stereo not given) | 27.8
82 | Cn1cnc2c1CCN(CC(=O)NC1CCCCNC1=O)C2 (stereo not given) | -7.72
83 | CC(=O)NS(=O)(=O)c1ccc(F)cc1C(F)(F)F | 35
84 | Cc1cccc(CN2CCc3nnc(CO)n3CC2)n1 | 27.4
85 | CCCc1cncnc1N1CCCC2(CCC(=O)N(C3CCCC3)C2)C1 (stereo not given) | 32.4
86 | COc1ccc(C2SCC(=O)Nc3ccsc32)cc1OC (stereo not given) | 3.68
87 | CN(C)C(=O)C1SCCc2ccccc21 (stereo not given) | 38.9
88 | O=C1NCC2CN(Cc3ccccc3OCc3ccccn3)CCN12 (stereo not given) | 50.3
89 | NC(=O)C1CCN(C(=O)CCCc2nnc(-c3ccccc3)o2)C1 (stereo not given) | 14.4
90 | Cc1cn(CC(=O)NC2CCC(C(=O)O)CC2)c2ccccc12 (stereo not given) | 26.4
91 | Cn1c(=O)[nH]c(=O)n2c(CC(=O)NCc3ccccc3)cnc12 | 19.3
92 | N#Cc1ccccc1OCCN1CCC(C(=O)N2CCOCC2)CC1 | 70.3

Row | SMILES | INHIBITION [%]
93 | CC(C)c1ccc(S(=O)(=O)N2CCCC3(CCCN3S(C)(=O)=O)C2)cc1 (stereo not given) | -3.33
94 | CCN(Cc1ccco1)C(=O)NCC(C)N1CCc2sccc2C1 (stereo not given) | -3.72
95 | CN(C)C[C@@H]1CN(C(=O)CCC2CCCC2)C[C@@H]1CO | 28.2
96 | CN(C(=O)c1ccc(C#N)cc1)c1nnc(C2CCOC2)s1 (stereo not given) | -0.585
97 | Cc1csc2c(N3CCNC(C(=O)N4CCCC4)C3)ncnc12 (stereo not given) | -10.1
98 | Cc1nc(CN(C)C2CCN(CCc3cccs3)C2)no1 (stereo not given) | 39.2
99 | Cc1cc(OCC(=O)NS(=O)(=O)c2cccnc2)ccc1Cl | 38.5
100 | O=C(Cc1ccccn1)N1CCN2C[C@H](Oc3cncnc3)C[C@H]2C1 | 67.2
101 | Cc1nc(N)cc(C2CCN2CCC(N)=O)n1 (stereo not given) | -4.87
102 | CC(C)(C)C1SCC(=O)Nc2c1c(O)nn2C1CCCC1 (stereo not given) | 48
103 | O=C1CC[C@H](C(=O)Nc2cnn(-c3ccccc3Br)c2)N1 | 30
104 | Cc1nc(NS(=O)(=O)c2ccc(C)c(Br)c2)no1 | 68.3
105 | Cc1nc(CCN(C)C(=O)CN2C(=O)OC[C@@H]2c2ccccc2)no1 | 44.3
106 | Cc1cccc(N2CCN(C(=O)CCCC(=O)N(C)C)C(C)C2)n1 (stereo not given) | 39.3
107 | COc1ccc(CNc2c(C)cnc3c2c(=O)n(C)c(=O)n3C)cc1 | 9.79
108 | Cc1nn(C)cc1S(=O)(=O)N(CCc1ccccc1)Cc1ccn(C)n1 | 26.75
109 | CC(C)C1CN(c2ncccn2)CCC(=O)N1CC1CC1 (stereo not given) | 9.63
110 | CCN(CC)S(=O)(=O)N1CC[C@H](c2ccccc2)[C@H]2NCCCC[C@H]21 | 47.2
111 | NS(=O)(=O)c1cnn(CC(=O)Nc2c(Cl)cccc2Cl)c1 | 42.3
112 | Fc1cccc(-c2nnn3c2COC(CNCc2cccs2)C3)c1 (stereo not given) | 1.9
113 | O=C(O)c1cccc(CN2CCC(c3ccnc4ccnn34)CC2)c1 | 28
114 | O=S(=O)(C1CC1)N1CC[C@@H](OCC2CC2)[C@@H]1Cc1ccncc1 | 47.5
115 | Cc1cnn(CC2CN(Cc3nc(C)c(C)o3)CCO2)c1 (stereo not given) | 11.4
